Among the data in PubChem BioAssay AID743361 (Molecular Libraries Program, Specialized Chemistry Center, …, 2014) are IC50 values, retold here.

A number with no mark means an inactive call. Calls of active or inactive are those of the source. No rule for the calls is given here.

This assay in a line: Rhodamine 123 quenching counterscreen activity, dose response, counter-screen for mtPTP inhibitor project, biochemical, dry powder samples, uHTS hits, fluorescence (AID 743361). To be noted: Rhodamine 123 fluorescence quenching counterscreen, cell-free. On the technique in general: Counterscreens check selectivity or assay interference.
As to `C[C@@H]1CCC[C@H](C)N1CCCC(=O)c1ccc(Br)cc1`, the IC50 was more than 100 µM.

For `COc1ccc(Cl)cc1C(=O)Nc1ccc(CCN2CCN(C)CC2)cc1`, the IC50 is more than 100 µM. To `O=S(=O)(Nc1ccc(CN2CCCCC2)cc1)c1ccc(F)c(Cl)c1` belongs more than 100 µM. With `CC(C)C1CCN(CCCC(=O)c2ccc(Br)cc2)CC1`, the IC50 is 64.6 µM (active). To `O=C(Nc1ccccc1C(F)(F)F)c1cc(-c2ccccc2)on1` belongs more than 100 µM. To `COc1ccc(Cl)cc1C(=O)Nc1ccc(N2CCOCC2)cc1` belongs more than 100 µM; to `COc1ccc(Cl)cc1S(=O)(=O)Nc1ccc(CCN2CCN(C)CC2)cc1`, more than 100 µM; to `COc1ccc(Cl)cc1C(=O)Nc1ccccc1`, more than 100 µM.

On to `COc1ccc(/C=C/C(=O)Nc2cccc(Cl)c2)cc1O`, for which the IC50 was more than 100 µM.

Regarding `COc1ccc(Cl)cc1S(=O)(=O)Nc1ccc(CN2CCCCC2)cc1`, the IC50 is more than 100 µM. As for `O=C(Nc1cccc(Cl)c1Cl)c1cc(-c2cccc(O)c2)on1`, the figure is more than 100 µM.

`O=C(Nc1cccc(Cl)c1)c1cc(-c2ccccc2)on1`: the IC50 is more than 100 µM. As to `O=C(Nc1ccccc1OCc1ccccc1)c1cc(-c2cccc(O)c2)on1`, the IC50 was more than 100 µM. As for `O=C(Nc1ccc(CN2CCCCC2)cc1)c1ccc(Cl)c(OCc2ccccc2)c1`, the 50% inhibitory concentration (IC50) was 28.2 µM (active). As for `COc1ccc(NC(=O)c2cc(-c3cccc(O)c3)on2)cc1Cl`, the figure is more than 100 µM; as for `Cc1c(Cl)cccc1NC(=O)c1cc(-c2cccc(O)c2)on1`, more than 100 µM.

Usually IC50 stands for the concentration that inhibits the measured activity by half.
